# Measured values: PubChem BioAssay AID651871 (Sanford-Burnham Center for Chemical Genomics, 2012)
# Values joined by “and” are separate entries in the source; they are usually repeats but may differ in a detail not shown here. Equal values may be shown once.
# Test system: HL-1
# Assay: cardiomyocyte survival under oxidative or metabolic stress – cell-based, panel, H9c2 and HL-1, ATP luminescence, set 2, SAR follow-up (AID 651871);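 further: cells exposed to stressor for 2 h before ATP readout; reference of the scale not given here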
# Details: H9c2/HL-1 cardiomyocytes, H2O2 oxidative stress; with H2O2, run 2, at 79 µM (top of the series)
row,Compound,activity (protection/inhibition)
1,COc1ccc2c(c1OC)C(=O)N1c3ccccc3C(=O)N(Cc3cccc(Cl)c3Cl)C21 (centres undefined),-0.168% and -1.52% and -3.02%
2,CCOC(=O)c1cccc(NC(=O)CNC(=O)c2cc(-c3cc(OC)c(OC)c(OC)c3)nc3ccccc23)c1,44%
3,COc1cc(-c2cc(C(=O)Nc3cccc(C(=O)NCc4ccccc4)c3)c3ccccc3n2)cc(OC)c1OC,25%
4,COc1ccc2nc(-c3cc(OC)c(OC)c(OC)c3)cc(C(=O)NCC(=O)Nc3ccc(C(C)=O)cc3)c2c1,27.5% and 38.9%
